Here are results for five molecules from the supplement of paper PMC6992640.

This experiment has as its system UCD52 (cells of a triple-negative basal-like breast cancer xenograft). The experiment is described as follows: cell viability of combination (% of vehicle); higher = less cytotoxic. Particulars: 1 µM; 72 h; partner dose: 10 nM. How it is done:
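PDX cells were treated for 72 h with each drug at 1 µM plus afatinib (10 nM; 1 µM for WHIM30). Luciferase viability is expressed as percent of vehicle.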
`CCCCCCCCCCCCCCCC[n+]1ccccc1.[Cl-]` [Cetylpyridinium Chloride] + CN(C)C/C=C/C(=O)Nc1cc2c(Nc3ccc(F)c(Cl)c3)ncnc2cc1O[C@H]1CCOC1 [Afatinib]: the “cell viability of combination” value worked out at 55.3.

Take `Cc1cc(C(C#N)c2ccc(Cl)cc2)c(Cl)cc1NC(=O)c1cc(I)cc(I)c1[O-].[Na+]` (stereo not given) [Closantel Sodium] + CN(C)C/C=C/C(=O)Nc1cc2c(Nc3ccc(F)c(Cl)c3)ncnc2cc1O[C@H]1CCOC1 [Afatinib]: the “cell viability of combination” value turned out to be 72.7.

In the case of `CCCCCCCCCCCCCCCC[N+](C)(C)C.[Br-]` [Cetrimonium Bromide (CTAB)] + CN(C)C/C=C/C(=O)Nc1cc2c(Nc3ccc(F)c(Cl)c3)ncnc2cc1O[C@H]1CCOC1 [Afatinib], the “cell viability of combination” value worked out at 66.1.

On to `Cc1cc(C(C#N)c2ccc(Cl)cc2)c(Cl)cc1NC(=O)c1cc(I)cc(I)c1O` (stereo not given) [Closantel] + CN(C)C/C=C/C(=O)Nc1cc2c(Nc3ccc(F)c(Cl)c3)ncnc2cc1O[C@H]1CCOC1 [Afatinib], for which the “cell viability of combination” value turned out to be 75.8.

As to `CCCCCCCCCCCC[N+](C)(C)CCOc1ccccc1.[Br-]` [Domiphen Bromide] + CN(C)C/C=C/C(=O)Nc1cc2c(Nc3ccc(F)c(Cl)c3)ncnc2cc1O[C@H]1CCOC1 [Afatinib], the “cell viability of combination” value was found to be 65.3.
